Cav3 T inh: inhibitors of human Cav3.2 T-type calcium channel | Cav3.2-expressing cells, Fluo-4 calcium fluorescence FDSS; hits give low values | B-score at 10 µM | 100,000 compounds, 4% hits | AID 449739;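 active means single-dose well whose peak fluorescence ratio is a statistical outlier from its plate by either plate-standardised score or position-corrected B-score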
CYP2C19 activ: activators of human cytochrome P450 2C19; 96,000 tested, under 10 active; activation factor at 5 µM; P33261; recombinant CYP2C19, luciferin-H EGE luminescence; hits give high values; 0 = fully inhibited enzyme, 1 = untreated enzyme; AID 1025;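 active means activation factor of at least 2 at 5 µM in the primary screen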;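 further: 0 = wells with 2.5 mM tranylcypromine and 1 = vehicle-only wells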
CYP2C9 inhib: human CYP2C9 inhibition. P11712. CYP2C9 Supersomes, luciferin-H conversion, luminescence. inhibition, % at 5 µM. 96,000 compounds, 20% hits. AID 777;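 active means blocking of liver enzyme CYP2C9 beyond about 50% at 5 µM, limit read from the data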
Target sequence (P11712 whole entry, looked up): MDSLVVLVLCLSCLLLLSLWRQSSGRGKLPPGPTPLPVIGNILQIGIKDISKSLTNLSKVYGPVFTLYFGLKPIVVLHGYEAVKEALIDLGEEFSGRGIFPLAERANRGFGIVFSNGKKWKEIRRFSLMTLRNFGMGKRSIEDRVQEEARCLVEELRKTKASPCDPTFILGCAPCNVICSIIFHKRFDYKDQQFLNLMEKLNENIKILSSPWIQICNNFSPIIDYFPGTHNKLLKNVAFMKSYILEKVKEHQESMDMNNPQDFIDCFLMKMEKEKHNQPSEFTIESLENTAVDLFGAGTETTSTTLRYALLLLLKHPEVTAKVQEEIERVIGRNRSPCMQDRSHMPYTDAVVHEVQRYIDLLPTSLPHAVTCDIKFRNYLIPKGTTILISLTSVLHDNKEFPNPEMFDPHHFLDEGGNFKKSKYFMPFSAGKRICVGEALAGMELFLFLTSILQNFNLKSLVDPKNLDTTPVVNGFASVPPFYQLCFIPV
CYP2C9 act: increases human cytochrome P450 2C9 activity; P11712; AID 1024; 96,000 compounds, 1.4% hits; activation factor at 5 µM; recombinant CYP2C9, luciferin-H conversion, luminescence; hits give high values; factor 1 = untreated enzyme, 0 = blocked;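 active means activation factor of 2 or more for CYP2C9 at a 5 µM dose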;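 further: 0 = sulfaphenazole-blocked wells and 1 = vehicle-only wells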
CYP2C19 inhib: human CYP2C19 inhibition | AID 778 | 96,000 compounds, 21% hits | P33261 | inhibition, % at 5 µM | CYP2C19 Supersomes, luciferin-H EGE luminescence, 30 min;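 active means CYP2C19 inhibition above a set limit at 5 µM in the primary screen, cut at about 50% in these data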;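 further: plate controls were negative control wells for no effect and 2.5 mM tranylcypromine positive control for full effect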
Active calls of the source: *; nt = no result shown. Shown are actives, neighbours in structure and some others; about 27% of the full set was active somewhere.

SMILES	Cav3 T inh	CYP2C19 activ	CYP2C9 inhib	CYP2C9 act	CYP2C19 inhib
COc1ccc(/C=N/NC(=O)CCCOc2ccc(Cl)cc2Cl)cc1[N+](=O)[O-]	nt	0.1	70*	0.3	86*
C1=C(c2cccc3ccccc23)N2CCN=C2S1	-0.11	0.7	25	0.8	32
C=CCn1c(SCC(=O)NC(=O)NCCC)nnc1C1CCCCC1	0.35	0.4	66*	0.3	58*
C=CCn1c(SCC(O)Cn2c3ccccc3c3ccccc32)nnc1-c1ccco1 (stereo unspecified)	-2.8	0	90*	0.1	98*
CSc1nc2nc3c(c(=O)n2[nH]1)CCCC3	0.079	1.1	11	0.9	-7
COc1ccc(C2/C=C\CN(C(=O)NC(C)C)CC(=O)N2Cc2ccc(F)cc2)cc1 (stereo unspecified)	0.72	nt	nt	nt	nt
O=c1c2cc(N3CCOCC3)ccc2[nH]c(=S)n1CCCN1CCN(c2ccccc2F)CC1	0.26	1	19	0.8	3
CCOc1ccc2oc(-c3ccccc3)c(C(=O)N3CCN(CCO)CC3)c2c1	0.27	0.6	82*	0.2	40
Cc1ccc(S(=O)(=O)N2CCN(S(=O)(=O)c3ccc4c(c3)OCCO4)CC2)cc1	-0.58	1.1	-10	1.1	-14
COc1ccc(C2C3=C(CC(c4ccco4)CC3=O)Nc3ccccc3N2C(C)=O)cc1 (stereo unspecified)	0.17	0.5	81*	0.2	48
Cc1oc(-c2cccc(Cl)c2)nc1CN1CCCC(C(=O)NCc2ccco2)C1 (stereo unspecified)	-1.5	0.9	18	0.8	15
COc1c(Cl)cc(Cl)cc1/C=N/n1cnnc1	0.062	1	-1	1	-2
CCCC12CN3CC(C)(CN(C1)C3c1ccc(OC)cc1)C2=O (stereo unspecified)	-0.42	0.8	14	0.9	18
CC(=O)c1ccc(NC2=C(N3CCOCC3)C(=O)c3ccccc3C2=O)cc1	-0.29	0.4	48	0.5	61*
COc1ccc(C(=O)CN2C(=O)C(C)(C)Oc3ccc(C(=O)N4CCCCCC4)cc32)cc1	-0.13	0.4	78*	0.2	57*
Clc1cccc(Cl)c1CO/N=C/c1c(-c2ccccc2)nc2n1CCS2	-1.1	1	73*	0.3	4
COc1ccccc1OCc1nnc(SCC(=O)N2CCCCC2)n1-c1ccccc1	1.2	0.3	7	0.9	71*
CC(=O)c1ccc(N2CCN(C(=O)CCS(=O)(=O)c3ccc(C)cc3)CC2)cc1	nt	0.8	-7	1.1	21
COC(=O)c1c(C)oc2ccc(N(C(=O)c3ccncc3)S(=O)(=O)c3ccccc3)cc12	-4.1*	0.1	77*	0.2	91*
Cc1nc(SCC(=O)c2ccc(F)cc2)c([N+](=O)[O-])[nH]1	1.7	0.7	34	0.7	28
FC(F)(F)c1cc(-c2ccco2)nc(NCc2cccnc2)n1	nt	0.2	66*	0.3	85*
O=C(NCN1CCc2ccccc2C1)c1ccccc1	0.89	0.2	20	0.8	81*
CN1C(=O)c2ccccc2N(C)C1c1ccc2c(c1)OCO2 (stereo unspecified)	-0.18	0.2	69*	0.3	81*
CCNS(=O)(=O)c1cc(OC)ccc1OC	0.0017	0.1	90*	0.1	85*
C=C1CC2C(=O)N(Cc3ccccc3)C(C(=O)OCC)(C(=O)OCC)C1N2C(=O)OC(C)(C)C (stereo unspecified)	-1.4	nt	nt	nt	nt
SMILES	Cav3 T inh	CYP2C19 activ	CYP2C9 inhib	CYP2C9 act	CYP2C19 inhib
c1ccc(CSc2nnc(-c3cccs3)n2Cc2ccco2)cc1	-3.6	nt	nt	nt	nt
Cc1c(S(=O)(=O)Nc2cccc(Cl)c2)c(=O)n(C)c(=O)n1C	0.78	0.5	15	0.8	51*
O=C(c1ccco1)N1CCN(C(=O)c2cc(-c3ccccn3)nc3ccc(Cl)cc23)CC1	0.66	0.5	88*	0.1	53*
C=CCn1c(-c2ccc(Cl)cc2)c[nH]c1=S	-0.089	0.3	42	0.6	66*
CC1Cc2ccccc2N1C(=O)Cn1c(=O)oc2cc(S(=O)(=O)NC3CCCC3)ccc21 (stereo unspecified)	-8.9*	0.7	69*	0.3	31
CCCOc1cc(N(CC)CC)ccc1/C=C(/C#N)c1nc2ccc(C)cc2[nH]1	-5*	0.8	58*	0.4	22
COc1ccc(Cl)cc1C(=O)Nc1nnn(C)n1	0.56	1.1	-100	2*	-7
CC(C)(C)c1nnc2sc(SCCN3C(=O)c4ccccc4C3=O)nn2c1=O	-0.34	0.8	47	0.5	22
CCCC(=O)Nc1sc2c(c1C#N)CCCC2	-0.56	0.6	50*	0.5	44
O=C1CCCc2c1cc(-c1ccccc1)n2-c1ccccc1	-0.95	0.9	16	0.8	15
CN(C)CC(O)COc1cc2ccccc2cc1C(=O)N1CCCCC1 (stereo unspecified)	1.3	0.9	14	0.9	7
Cc1ccccc1NC(=S)NC(=O)c1cc(-c2ccccc2)nc2ccccc12	-2.5	0.9	46	0.5	11
COc1cc(OC)cc(C(=O)Nc2ccccc2C(=O)N2CCCC2)c1	-0.79	1	-5	1.1	3
CCSc1nnc(-c2cccnc2)n1Cc1ccco1	0.67	1	0	1	0
CCOC(=O)c1cnc2c(Cl)c(Cl)ccc2c1N1CCN(C)CC1	2.2	1	10	0.9	3
COC(=O)c1cc2c(=O)n3cccc(C)c3nc2n(Cc2cccnc2)c1=N	nt	1	16	0.8	0
COc1ccc(Br)cc1CNC(=O)C1CCN(S(=O)(=O)N2CCCC2)CC1	0.59	0.8	-164	2.6*	22
Cc1ccc(S(=O)(=O)Nc2cccc(C(=O)Nc3cc(C)ccn3)c2)cc1	-0.51	0.7	31	0.7	28
CCOC(=O)C1CCCN(c2c(N3CCN(c4ccccn4)CC3)c(=O)c2=O)C1 (stereo unspecified)	0.69	1	7	0.9	2
O=c1[nH]c2cccnc2n1Cc1ccco1	0.14	1.2	-14	1.1	-17
Cc1ccc(N(CC(=O)NCc2ccccc2Cl)S(=O)(=O)c2cccs2)cc1	-1.5	0.4	65*	0.3	64*
CCOC(=O)c1cnc(SCCc2ccccc2)nc1N	0.014	0.6	4	1	38
COc1cc(OC)c(C(=O)Nc2ncn[nH]2)cc1OC	-0.058	nt	nt	nt	nt
O=C(NCC1CCCO1)c1onc(CSc2ccccc2F)c1C(=O)O (stereo unspecified)	-0.027	0.8	19	0.8	18
CCOc1ccc(-c2nnc3ccc(SCc4ccc(C(=O)OC)o4)nn23)cc1	-0.78	0.4	85*	0.1	65*
Cc1ccc(S(=O)(=O)N2C(=S)SCC2(C)C)cc1	0.17	0.3	-7	1.1	74*
CCOc1cc(-c2nc(-c3ccccc3)c(-c3cc([N+](=O)[O-])ccc3C)[nH]2)ccc1O	-0.32	0.9	57*	0.4	14
